Assay results taken from PubChem BioAssay (NCI).
This is part of a sample that, as a whole, favours compounds with a hit. Of some 83,000 tested, about 20% had one in any assay.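 Cells were grown in 96-well plates and exposed to the test compound at a single concentration for 48 hours; results are reported as percent growth, with values below 10 considered active.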 The source made the active and inactive calls.

The compounds below were run on UACC-257 melanoma (assay: NCI-60 one-dose screen, 48 h (100 = growth as untreated, 0 = no growth, -100 = all killed)). Settings: 10 µM unless noted.

Row | Compound | growth
1 | O=C(N/N=C/c1ccccc1SSc1ccccc1/C=N/NC(=O)c1ccccc1)c1ccccc1 | 45.1% (inactive)
2 | C[C@@H]1CCCCCCCCC[C@H](O)C(=O)C[C@@H](SC[C@@H](O)C(=O)O)C(=O)O1 | 83.4% (inactive)
3 | C=C(C)[C@@H]1CC[C@]2(C)[C@H](CC=C3[C@@H]4CC(C)(C)CC[C@]4(C(=O)OC)CC[C@]32C)[C@@]1(C)CC/C(N)=N/O | -32.1% (active)
4 | C=C(C)[C@@H]1CC[C@]2(C)[C@H](CC=C3[C@@H]4CC(C)(C)CC[C@]4(C=O)CC[C@]32C)[C@@]1(C)CCCN | 81% (inactive)
5 | Cc1ccc(/C=C(\C#N)c2cc3ccccc3n2C)cc1 | 89.6% (inactive)
6 | N=C(N)c1ccc(S(N)(=O)=O)cc1 | 93% (inactive)
7 | COc1ccc(-c2cc(=O)oc3ccc(Cl)cc23)cc1F | 47.3% (inactive)
8 | CCSc1sc(-c2ccc(C)cc2)nc1[P+](c1ccccc1)(c1ccccc1)c1ccccc1 | -3.94% (active)
9 | Brc1ccc2[nH]cc(-c3nc(-c4c[nH]c5ncccc45)cs3)c2c1 | -6.38% (active)
10 | Cc1ccc(-c2ccc(Nc3ccccc3)nn2)cc1S(N)(=O)=O | 96.4% (inactive)
11 | Cn1c2c(Cl)c(Cl)ccc2c2c(C#N)c[nH]c(=O)c21 | 98.1% (inactive)
12 | C/C(=N/NC(N)=S)C(=O)O | 61.1% (inactive)
13 | CCCCC[C@H]1C/C=C2/C(=O)C=C[C@@H]2C/C=C\CCCC(=O)O[C@@H](CCCCC)C/C=C2/C(=O)C=C[C@@H]2C/C=C\CCCC(=O)O1 | -61.7% (active)
14 | C#CCn1c(C)cc(C)c(C#N)c1=O | 103% (inactive)
15 | N#CC1C(=N)Cc2ccccc2-c2ccccc21 (stereo not drawn) | 51.5% (inactive)
16 | Cc1cc(N2CCCCC2)nc(N(CCNc2ccnc3cc(Cl)ccc23)Cc2ccco2)n1 | 88% (inactive)
17 | C[C@@H](C(=O)O)c1ccc2c3cc(Cl)ccc3n(Cc3cc(=O)oc4ccc(Cl)cc34)c2c1 | 104% (inactive)
18 | C=C1C(=O)O[C@H]2[C@H]1CC/C(COC(=O)NCc1cc3ccccc3[nH]1)=C\CC[C@@]1(C)O[C@@H]21 | 46.2% (inactive)
19 | CCOC(=O)N1CCN(CCCCOc2ccc(C(C)(C)CC)cc2)CC1 | 94% (inactive)
20 | OCC(CO)(CCl)CCl | 69.6% (inactive)
21 | COc1ccc(-c2cc(/C=C/C(=O)c3ccc(N)cc3)[nH]n2)cc1 | 58.9% (inactive)
22 | CC(C)(C)c1nc(-c2ccc(O)c(O)c2)cs1 | 76.2% (inactive)
23 | Brc1ccc(Cn2nnnc2-c2ccn(-c3ccccc3)n2)cc1 | 28.8% (inactive)
24 | COC(=O)C(Cc1ccccc1)n1cc(COc2nc(Cl)nc(Nc3ccc(Cl)cc3)n2)nn1 (stereo not drawn) | 94.7% (inactive)
25 | Cn1cc(-c2csc(-c3cn(CCN)c4ccc(F)cc34)n2)c2cccnc21 | 100% (inactive)
26 | COc1ccc(NC(=S)N/N=C/c2ccccc2SSCCC(=O)OC[C@H]2O[C@H](O)[C@H](O)[C@@H](O)[C@@H]2O)cc1 | 98.4% (inactive)
27 | COc1cnc2c(c1)C(=O)c1c-2n(CCCNC2=NCCS2)c(=O)c2cc([N+](=O)[O-])ccc12 | 35.4% (inactive)
28 | OCCNc1nc(Nc2ccc(Cl)c(Cl)c2)nc2ccccc12 | 57.9% (inactive)
29 | Cc1ccsc1-c1ccc2c(c1)COC2(CCCN(C)C)c1ccc(F)cc1 (stereo not drawn) | -10.5% (active)
30 | COc1ccc(NC(=O)c2ccoc2COc2ccccc2)cc1 | 99.7% (inactive)

The compounds below were run on M14 melanoma in the same assay as above. Settings: 10 µM unless noted.

Row | Compound | growth
31 | Nc1c(C(=O)Nc2c(Cl)cccc2Cl)sc2nc3c(cc12)CCCC3 | 46.6% (inactive)
32 | COc1cc2ncnc(Nc3ccc(OCc4cccc(F)c4)c(Cl)c3)c2cc1NC(=O)C1CCCC1 | 71.4% (inactive)
33 | O=C(N/N=C/c1ccccc1SSc1ccccc1/C=N/NC(=O)c1ccccc1)c1ccccc1 | 12.9% (inactive)
34 | C[C@@H]1CCCCCCCCC[C@H](O)C(=O)C[C@@H](SC[C@@H](O)C(=O)O)C(=O)O1 | 87% (inactive)
35 | C=C(C)[C@@H]1CC[C@]2(C)[C@H](CC=C3[C@@H]4CC(C)(C)CC[C@]4(C(=O)OC)CC[C@]32C)[C@@]1(C)CC/C(N)=N/O | 43.8% (inactive)
36 | C=C(C)[C@@H]1CC[C@]2(C)[C@H](CC=C3[C@@H]4CC(C)(C)CC[C@]4(C=O)CC[C@]32C)[C@@]1(C)CCCN | 63.9% (inactive)
37 | Cc1ccc(/C=C(\C#N)c2cc3ccccc3n2C)cc1 | 14% (inactive)
38 | N=C(N)c1ccc(S(N)(=O)=O)cc1 | 94.7% (inactive)
39 | COc1ccc(-c2cc(=O)oc3ccc(Cl)cc23)cc1F | 15.3% (inactive)
40 | CCSc1sc(-c2ccc(C)cc2)nc1[P+](c1ccccc1)(c1ccccc1)c1ccccc1 | -8.96% (active)
41 | COC(=O)[C@]12CC[C@@H](C)[C@H](C)[C@@H]1C1=CC(=O)[C@@H]3[C@@]4(C)C[C@@H](O)[C@H](O)[C@@]5(C)COC(=C45)C[C@@]3(C)[C@]1(C)CC2 | 27.4% (inactive)
42 | O=S(=O)(NCCNc1cc(-c2cn(-c3ccccc3)nc2-c2cccc(O)c2)ccn1)c1ccc(Br)cc1 | 20.3% (inactive)
43 | Brc1ccc2[nH]cc(-c3nc(-c4c[nH]c5ncccc45)cs3)c2c1 | 8.64% (active)
44 | Cc1ccc(-c2ccc(Nc3ccccc3)nn2)cc1S(N)(=O)=O | 83.2% (inactive)
45 | Cn1c2c(Cl)c(Cl)ccc2c2c(C#N)c[nH]c(=O)c21 | 105% (inactive)
46 | C/C(=N/NC(N)=S)C(=O)O | 97.4% (inactive)
47 | CCCCC[C@H]1C/C=C2/C(=O)C=C[C@@H]2C/C=C\CCCC(=O)O[C@@H](CCCCC)C/C=C2/C(=O)C=C[C@@H]2C/C=C\CCCC(=O)O1 | -82.8% (active)
48 | C#CCn1c(C)cc(C)c(C#N)c1=O | 106% (inactive)
49 | N#CC1C(=N)Cc2ccccc2-c2ccccc21 (stereo not drawn) | 16.2% (inactive)

Row | Compound | growth
50 | Cc1cc(N2CCCCC2)nc(N(CCNc2ccnc3cc(Cl)ccc23)Cc2ccco2)n1 | 9.4% (active)
51 | C[C@@H](C(=O)O)c1ccc2c3cc(Cl)ccc3n(Cc3cc(=O)oc4ccc(Cl)cc34)c2c1 | 100% (inactive)
52 | C=C1C(=O)O[C@H]2[C@H]1CC/C(COC(=O)NCc1cc3ccccc3[nH]1)=C\CC[C@@]1(C)O[C@@H]21 | -27.9% (active)
53 | CCOC(=O)N1CCN(CCCCOc2ccc(C(C)(C)CC)cc2)CC1 | 87.9% (inactive)
54 | OCC(CO)(CCl)CCl | 89.4% (inactive)
55 | COc1ccc(-c2cc(/C=C/C(=O)c3ccc(N)cc3)[nH]n2)cc1 | 23% (inactive)
56 | CC(C)(C)c1nc(-c2ccc(O)c(O)c2)cs1 | 43.2% (inactive)
57 | Brc1ccc(Cn2nnnc2-c2ccn(-c3ccccc3)n2)cc1 | 83.4% (inactive)
58 | COC(=O)C(Cc1ccccc1)n1cc(COc2nc(Cl)nc(Nc3ccc(Cl)cc3)n2)nn1 (stereo not drawn) | 91.5% (inactive)
59 | COc1cccc(-c2nn(-c3ccccc3)cc2-c2ccnc(NCCNS(=O)(=O)c3ccccc3)c2)c1 | 29.8% (inactive)
60 | Nc1c(C(=O)Nc2cccc3ccccc23)sc2nc3c(cc12)CCCC3 | 7.77% (active)
61 | Cn1cc(-c2csc(-c3cn(CCN)c4ccc(F)cc34)n2)c2cccnc21 | 81.4% (inactive)
62 | COc1ccc(NC(=S)N/N=C/c2ccccc2SSCCC(=O)OC[C@H]2O[C@H](O)[C@H](O)[C@@H](O)[C@@H]2O)cc1 | 47.8% (inactive)
63 | c1ccc(-c2nc(Nc3ccc(-c4nc5ccccc5[nH]4)cc3)nc(N3CCOCC3)n2)cc1 | -80.7% (active)
64 | COc1cnc2c(c1)C(=O)c1c-2n(CCCNC2=NCCS2)c(=O)c2cc([N+](=O)[O-])ccc12 | -73.5% (active)
65 | OCCNc1nc(Nc2ccc(Cl)c(Cl)c2)nc2ccccc12 | 29.9% (inactive)
66 | Oc1ccc(CCC2CCCC(CCc3ccc(OCCF)cc3)N2)cc1 (stereo not drawn) | 90.4% (inactive)
67 | Cc1ccsc1-c1ccc2c(c1)COC2(CCCN(C)C)c1ccc(F)cc1 (stereo not drawn) | -57.5% (active)
68 | COc1ccc(NC(=O)c2ccoc2COc2ccccc2)cc1 | 92.1% (inactive)
